# Data reported in article PMC7862700, “An all-to-all approach to the identification of sequence-specific readers for epigenetic DNA modifications on cytosine”.
# Experiments:
# Experiment in all cases: DAPPL (digital affinity profiling via proximity ligation, sequencing); 10 mM Tris-HCl pH 7.5, 50 mM NaCl, 1 mM DTT, 4% glycerol, room temperature, 30 min; GST-TFs on glutathione beads, 16-mer random dsDNA library, 0.1% formaldehyde crosslink after washing; high values mean tight binding
# [1] = target: T1, FEV (Homo sapiens, UniProt Q99581 1-238); settings: protein: recombinant; tags: N-terminal GST; dsDNA, one strand shown
# T1 sequence: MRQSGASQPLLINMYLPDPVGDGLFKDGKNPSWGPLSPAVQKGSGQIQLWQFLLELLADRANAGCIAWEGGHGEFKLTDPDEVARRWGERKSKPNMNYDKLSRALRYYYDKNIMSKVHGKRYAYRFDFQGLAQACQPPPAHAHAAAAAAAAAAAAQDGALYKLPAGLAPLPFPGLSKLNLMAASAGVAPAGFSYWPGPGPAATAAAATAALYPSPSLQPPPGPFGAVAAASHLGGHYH
# Method in brief: (§1)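 The binding signal reported is, for every hexamer, its read frequency for a factor over its read frequency for the tag-only sample. Reads came from pools of yeast-expressed, GST-fused human transcription factors on glutathione beads, barcoded with DNA and mixed with that sample, which were incubated with 200 nmole of a random double-stranded 16-mer DNA library in Tris/NaCl/DTT/glycerol buffer at room temperature for 30 min. After washing, the pools were crosslinked with 0.1% formaldehyde, proximity-ligated with BsaI/T4 ligase for 1 h at 37 °C, PCR-amplified and sequenced on an Illumina NextSeq500.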
# [2] = target: ETV5 (Homo sapiens, UniProt P41161 1-510); settings: protein: recombinant; tags: N-terminal GST; dsDNA, one strand shown
# Sequence of ETV5 (P41161 whole entry): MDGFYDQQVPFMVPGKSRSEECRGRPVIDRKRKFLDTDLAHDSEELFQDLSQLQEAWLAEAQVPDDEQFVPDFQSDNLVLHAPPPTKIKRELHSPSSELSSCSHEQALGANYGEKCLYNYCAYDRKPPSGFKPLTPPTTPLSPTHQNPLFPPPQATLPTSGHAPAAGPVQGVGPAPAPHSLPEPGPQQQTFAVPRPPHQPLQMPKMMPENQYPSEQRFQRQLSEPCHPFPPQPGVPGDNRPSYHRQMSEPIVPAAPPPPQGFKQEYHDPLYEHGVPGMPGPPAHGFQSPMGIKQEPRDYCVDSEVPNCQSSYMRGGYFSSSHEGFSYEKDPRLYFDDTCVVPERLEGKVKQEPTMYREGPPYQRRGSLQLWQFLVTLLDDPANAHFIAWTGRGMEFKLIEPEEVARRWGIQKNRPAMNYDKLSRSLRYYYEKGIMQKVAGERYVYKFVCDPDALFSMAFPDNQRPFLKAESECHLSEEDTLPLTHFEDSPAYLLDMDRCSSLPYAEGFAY
# Method in brief: as §1
# [3] = target: HSF1 (Homo sapiens, UniProt Q00613 1-529); settings: protein: recombinant; tags: N-terminal GST; chain copies: 3; dsDNA, one strand shown
# Sequence of HSF1 (Q00613 whole entry): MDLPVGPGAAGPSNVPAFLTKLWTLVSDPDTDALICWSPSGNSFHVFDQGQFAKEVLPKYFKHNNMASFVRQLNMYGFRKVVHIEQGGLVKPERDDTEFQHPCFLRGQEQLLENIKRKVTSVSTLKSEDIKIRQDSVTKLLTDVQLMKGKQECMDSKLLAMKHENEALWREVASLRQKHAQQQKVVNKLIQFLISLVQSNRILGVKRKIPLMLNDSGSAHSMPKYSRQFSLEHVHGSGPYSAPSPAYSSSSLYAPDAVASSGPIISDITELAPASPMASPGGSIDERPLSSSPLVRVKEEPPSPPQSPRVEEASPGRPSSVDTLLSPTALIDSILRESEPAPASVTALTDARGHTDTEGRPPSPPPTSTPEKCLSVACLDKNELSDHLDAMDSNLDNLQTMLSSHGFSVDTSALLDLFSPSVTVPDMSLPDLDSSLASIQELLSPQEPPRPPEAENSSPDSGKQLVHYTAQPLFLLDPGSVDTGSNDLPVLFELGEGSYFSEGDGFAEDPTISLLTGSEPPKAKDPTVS
# Method in brief: as §1
# [4] = target: T2, SPIC (Homo sapiens, UniProt Q8N5J4 1-248); settings: protein: recombinant; tags: N-terminal GST; dsDNA, one strand shown
# T2 sequence: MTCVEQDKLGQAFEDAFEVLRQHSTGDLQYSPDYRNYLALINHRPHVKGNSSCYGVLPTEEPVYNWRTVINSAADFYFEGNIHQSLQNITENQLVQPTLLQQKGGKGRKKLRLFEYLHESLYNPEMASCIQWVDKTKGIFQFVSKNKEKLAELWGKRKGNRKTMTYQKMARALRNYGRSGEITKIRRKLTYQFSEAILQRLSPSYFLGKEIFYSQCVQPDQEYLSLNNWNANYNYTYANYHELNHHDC
# Method in brief: as §1
# [5] = target: ELF4 (Homo sapiens, UniProt Q99607 1-663); settings: protein: recombinant; tags: N-terminal GST; dsDNA, one strand shown
# Sequence of ELF4 (Q99607 whole entry): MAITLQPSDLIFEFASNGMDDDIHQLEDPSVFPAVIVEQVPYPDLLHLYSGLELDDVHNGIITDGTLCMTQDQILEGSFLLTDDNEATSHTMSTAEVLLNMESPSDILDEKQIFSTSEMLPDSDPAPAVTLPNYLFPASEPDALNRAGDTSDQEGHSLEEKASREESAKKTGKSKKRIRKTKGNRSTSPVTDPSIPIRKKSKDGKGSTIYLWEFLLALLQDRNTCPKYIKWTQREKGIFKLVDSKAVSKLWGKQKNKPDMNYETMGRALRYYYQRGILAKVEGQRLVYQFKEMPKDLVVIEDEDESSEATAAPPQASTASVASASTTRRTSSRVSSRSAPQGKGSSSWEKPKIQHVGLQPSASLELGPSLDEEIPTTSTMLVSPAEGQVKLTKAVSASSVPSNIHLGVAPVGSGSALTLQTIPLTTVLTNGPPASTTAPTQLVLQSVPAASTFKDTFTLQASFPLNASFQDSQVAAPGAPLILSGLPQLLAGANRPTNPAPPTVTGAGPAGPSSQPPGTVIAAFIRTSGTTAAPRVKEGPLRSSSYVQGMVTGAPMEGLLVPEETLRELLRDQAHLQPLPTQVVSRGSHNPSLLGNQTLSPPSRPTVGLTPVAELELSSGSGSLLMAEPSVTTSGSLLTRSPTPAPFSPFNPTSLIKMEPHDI
# Method in brief: as §1
# [6] = target: T3, ELK4 (Homo sapiens, UniProt P28324-2 1-405); settings: protein: recombinant; tags: N-terminal GST; dsDNA, one strand shown
# T3 sequence: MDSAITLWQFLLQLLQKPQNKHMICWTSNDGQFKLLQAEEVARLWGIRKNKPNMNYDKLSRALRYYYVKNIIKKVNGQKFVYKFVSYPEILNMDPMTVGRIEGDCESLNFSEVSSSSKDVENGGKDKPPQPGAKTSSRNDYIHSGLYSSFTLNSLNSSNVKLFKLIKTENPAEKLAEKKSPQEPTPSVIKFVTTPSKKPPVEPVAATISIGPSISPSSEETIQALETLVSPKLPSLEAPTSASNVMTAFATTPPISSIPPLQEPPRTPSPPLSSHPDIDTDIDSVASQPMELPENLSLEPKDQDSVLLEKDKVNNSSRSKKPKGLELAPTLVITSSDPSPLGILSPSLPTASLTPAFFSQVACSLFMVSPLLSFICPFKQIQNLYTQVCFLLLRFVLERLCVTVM
# Method in brief: as §1
# [7] = target: T4, ETV2 (Homo sapiens, UniProt O00321 1-342); settings: protein: recombinant; tags: N-terminal GST; dsDNA, one strand shown
# T4 sequence: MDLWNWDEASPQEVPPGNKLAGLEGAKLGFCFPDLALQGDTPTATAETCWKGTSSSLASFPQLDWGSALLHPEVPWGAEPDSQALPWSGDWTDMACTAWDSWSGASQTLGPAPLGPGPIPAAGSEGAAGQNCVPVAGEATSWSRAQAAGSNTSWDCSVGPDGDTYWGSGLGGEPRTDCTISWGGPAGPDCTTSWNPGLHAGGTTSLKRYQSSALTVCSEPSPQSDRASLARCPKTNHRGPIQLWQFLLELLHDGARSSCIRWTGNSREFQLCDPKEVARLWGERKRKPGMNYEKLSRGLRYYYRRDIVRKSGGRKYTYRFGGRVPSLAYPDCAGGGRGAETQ
# Method in brief: as §1
# [8] = target: T5, ELF3 (Homo sapiens, UniProt P78545 1-371); settings: protein: recombinant; tags: N-terminal GST; dsDNA, one strand shown
# T5 sequence: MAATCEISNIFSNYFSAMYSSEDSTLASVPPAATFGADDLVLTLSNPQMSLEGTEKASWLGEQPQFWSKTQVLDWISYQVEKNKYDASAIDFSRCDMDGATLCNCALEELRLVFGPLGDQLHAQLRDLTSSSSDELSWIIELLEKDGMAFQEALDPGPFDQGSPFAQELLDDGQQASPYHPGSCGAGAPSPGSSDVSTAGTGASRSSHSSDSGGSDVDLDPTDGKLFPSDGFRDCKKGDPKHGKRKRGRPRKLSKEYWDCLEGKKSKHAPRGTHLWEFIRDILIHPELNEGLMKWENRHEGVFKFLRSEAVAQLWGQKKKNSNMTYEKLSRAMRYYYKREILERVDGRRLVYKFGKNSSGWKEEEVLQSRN
# Method in brief: as §1
# [9] = target: ETV1 (Homo sapiens, UniProt P50549 1-477); settings: protein: recombinant; tags: N-terminal GST; dsDNA, one strand shown
# Sequence of ETV1 (P50549 whole entry): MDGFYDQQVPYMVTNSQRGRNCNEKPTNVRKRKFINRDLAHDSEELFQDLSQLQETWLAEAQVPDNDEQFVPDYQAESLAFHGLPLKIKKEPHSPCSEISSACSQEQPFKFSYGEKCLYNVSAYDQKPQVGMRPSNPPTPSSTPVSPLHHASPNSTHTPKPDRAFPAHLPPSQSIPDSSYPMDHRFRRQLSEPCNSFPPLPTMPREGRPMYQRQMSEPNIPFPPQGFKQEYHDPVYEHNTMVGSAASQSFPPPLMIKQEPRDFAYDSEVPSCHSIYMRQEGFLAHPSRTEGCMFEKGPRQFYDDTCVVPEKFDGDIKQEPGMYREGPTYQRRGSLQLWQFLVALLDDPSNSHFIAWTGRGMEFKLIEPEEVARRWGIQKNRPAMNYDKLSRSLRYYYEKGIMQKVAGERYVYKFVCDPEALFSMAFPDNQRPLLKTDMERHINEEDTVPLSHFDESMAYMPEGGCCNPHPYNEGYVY
# Method in brief: as §1
# [10] = target: T6, ERF (Homo sapiens, UniProt P50548 1-548); settings: protein: recombinant; tags: N-terminal GST; dsDNA, one strand shown
# T6 sequence: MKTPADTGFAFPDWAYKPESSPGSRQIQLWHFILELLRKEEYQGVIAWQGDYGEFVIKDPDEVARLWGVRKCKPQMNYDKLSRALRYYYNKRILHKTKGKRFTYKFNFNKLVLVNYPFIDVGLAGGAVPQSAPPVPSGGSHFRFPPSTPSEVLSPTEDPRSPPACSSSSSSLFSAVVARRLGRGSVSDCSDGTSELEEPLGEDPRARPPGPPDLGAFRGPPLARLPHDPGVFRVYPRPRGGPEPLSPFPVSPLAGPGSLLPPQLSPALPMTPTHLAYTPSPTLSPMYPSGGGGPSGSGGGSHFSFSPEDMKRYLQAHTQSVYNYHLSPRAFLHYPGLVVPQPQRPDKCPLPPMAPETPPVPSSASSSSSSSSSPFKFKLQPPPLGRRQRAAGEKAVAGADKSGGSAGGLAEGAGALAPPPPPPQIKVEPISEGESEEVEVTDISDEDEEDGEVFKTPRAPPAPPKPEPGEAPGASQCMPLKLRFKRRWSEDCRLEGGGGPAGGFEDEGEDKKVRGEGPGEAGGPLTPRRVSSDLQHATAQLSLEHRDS
# Method in brief: as §1
# [11] = target: T7, ETV3L (Homo sapiens, UniProt Q6ZN32 1-361); settings: protein: recombinant; tags: N-terminal GST; dsDNA, one strand shown
# T7 sequence: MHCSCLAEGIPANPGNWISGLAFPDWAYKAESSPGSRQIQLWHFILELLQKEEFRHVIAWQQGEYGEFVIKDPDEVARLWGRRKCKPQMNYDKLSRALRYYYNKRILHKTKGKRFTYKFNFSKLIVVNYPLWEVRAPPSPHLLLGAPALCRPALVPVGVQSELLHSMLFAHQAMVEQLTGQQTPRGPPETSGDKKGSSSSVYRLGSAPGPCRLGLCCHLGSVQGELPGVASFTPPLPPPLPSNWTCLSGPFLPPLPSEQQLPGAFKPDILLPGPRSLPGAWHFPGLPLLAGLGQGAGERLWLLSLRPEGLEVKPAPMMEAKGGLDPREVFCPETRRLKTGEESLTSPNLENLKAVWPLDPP
# Method in brief: as §1
# [12] = target: T8, ETS2 (Homo sapiens, UniProt P15036 1-469); settings: protein: recombinant; tags: N-terminal GST; dsDNA, one strand shown
# T8 sequence: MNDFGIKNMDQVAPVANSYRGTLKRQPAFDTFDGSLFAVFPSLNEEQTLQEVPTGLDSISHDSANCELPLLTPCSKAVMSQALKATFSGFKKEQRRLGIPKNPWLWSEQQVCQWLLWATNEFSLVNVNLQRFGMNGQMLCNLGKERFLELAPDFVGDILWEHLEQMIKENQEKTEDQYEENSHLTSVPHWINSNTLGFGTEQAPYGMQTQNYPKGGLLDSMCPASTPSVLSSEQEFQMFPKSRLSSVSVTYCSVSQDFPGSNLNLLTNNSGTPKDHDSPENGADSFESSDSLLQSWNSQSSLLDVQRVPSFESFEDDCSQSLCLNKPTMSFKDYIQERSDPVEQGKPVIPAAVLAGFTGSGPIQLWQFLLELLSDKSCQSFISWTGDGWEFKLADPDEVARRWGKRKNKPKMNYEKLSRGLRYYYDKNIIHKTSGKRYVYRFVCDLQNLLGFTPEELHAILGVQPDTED
# Method in brief: as §1
# [13] = target: T9, SPDEF (Homo sapiens, UniProt O95238 1-335); settings: protein: recombinant; tags: N-terminal GST; dsDNA, one strand shown
# T9 sequence: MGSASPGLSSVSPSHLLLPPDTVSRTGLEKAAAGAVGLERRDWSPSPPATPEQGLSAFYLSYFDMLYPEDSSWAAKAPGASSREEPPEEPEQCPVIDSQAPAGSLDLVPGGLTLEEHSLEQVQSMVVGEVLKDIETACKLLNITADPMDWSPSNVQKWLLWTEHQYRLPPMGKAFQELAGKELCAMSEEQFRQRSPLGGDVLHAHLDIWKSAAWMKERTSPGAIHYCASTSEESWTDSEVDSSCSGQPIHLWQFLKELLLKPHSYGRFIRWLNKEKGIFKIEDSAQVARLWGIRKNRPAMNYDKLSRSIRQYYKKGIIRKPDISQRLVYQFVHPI
# Method in brief: as §1
# [14] = target: T10, ETV7 (Homo sapiens, UniProt Q9Y603 1-341); settings: protein: recombinant; tags: N-terminal GST; dsDNA, one strand shown
# T10 sequence: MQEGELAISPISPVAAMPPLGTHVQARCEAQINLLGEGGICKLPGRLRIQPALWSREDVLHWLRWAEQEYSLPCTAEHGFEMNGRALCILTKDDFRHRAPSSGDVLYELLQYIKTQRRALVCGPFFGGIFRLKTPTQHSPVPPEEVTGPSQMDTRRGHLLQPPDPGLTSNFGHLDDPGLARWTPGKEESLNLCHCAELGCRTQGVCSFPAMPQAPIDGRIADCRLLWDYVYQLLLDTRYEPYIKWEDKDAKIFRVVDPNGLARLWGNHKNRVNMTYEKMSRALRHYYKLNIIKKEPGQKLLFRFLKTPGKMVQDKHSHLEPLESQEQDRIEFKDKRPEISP
# Method in brief: as §1
# [15] = target: T11, ELF5 (Homo sapiens, UniProt Q9UKW6-2 1-255); settings: protein: recombinant; tags: N-terminal GST; dsDNA, one strand shown
# T11 sequence: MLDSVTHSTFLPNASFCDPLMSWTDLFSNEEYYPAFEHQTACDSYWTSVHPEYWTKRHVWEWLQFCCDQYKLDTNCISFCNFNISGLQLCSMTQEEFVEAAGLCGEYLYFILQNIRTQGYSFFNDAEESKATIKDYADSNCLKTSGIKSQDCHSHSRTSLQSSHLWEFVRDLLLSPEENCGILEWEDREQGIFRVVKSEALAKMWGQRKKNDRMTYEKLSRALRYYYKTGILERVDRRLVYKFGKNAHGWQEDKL
# Method in brief: as §1
# [16] = target: T12, ETV3 (Homo sapiens, UniProt P41162-2 1-143); settings: protein: recombinant; tags: N-terminal GST; dsDNA, one strand shown
# T12 sequence: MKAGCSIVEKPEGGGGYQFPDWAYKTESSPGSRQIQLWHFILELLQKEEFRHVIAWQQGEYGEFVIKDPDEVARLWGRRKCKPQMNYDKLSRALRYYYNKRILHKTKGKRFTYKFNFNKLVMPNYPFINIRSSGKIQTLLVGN
# Method in brief: as §1
# [17] = target: ETV6 (Homo sapiens, UniProt P41212 1-452); settings: protein: recombinant; tags: N-terminal GST; dsDNA, one strand shown
# Sequence of ETV6 (P41212 whole entry): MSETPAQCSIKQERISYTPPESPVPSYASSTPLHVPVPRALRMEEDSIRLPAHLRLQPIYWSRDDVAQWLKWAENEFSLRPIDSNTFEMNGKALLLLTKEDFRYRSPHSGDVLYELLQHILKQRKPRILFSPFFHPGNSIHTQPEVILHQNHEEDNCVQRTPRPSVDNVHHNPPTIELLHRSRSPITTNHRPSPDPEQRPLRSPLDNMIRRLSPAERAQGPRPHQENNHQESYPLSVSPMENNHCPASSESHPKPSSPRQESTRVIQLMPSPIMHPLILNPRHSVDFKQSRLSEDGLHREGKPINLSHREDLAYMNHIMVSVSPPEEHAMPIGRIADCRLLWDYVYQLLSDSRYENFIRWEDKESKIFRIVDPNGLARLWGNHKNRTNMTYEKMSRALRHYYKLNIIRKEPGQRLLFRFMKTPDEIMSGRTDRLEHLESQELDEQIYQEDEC
# Method in brief: as §1
sequence,measurement,setting,value
ATGCAC,binding signal,[1],"1.37 fold enrichment (6-mer frequency, TF over GST control)"
same,binding signal,[2],"1.28 fold enrichment (6-mer frequency, TF over GST control)"
same,binding signal,[3],"1.03 fold enrichment (6-mer frequency, TF over GST control)"
same,binding signal,[4],"1.19 fold enrichment (6-mer frequency, TF over GST control)"
same,binding signal,[5],"1.3 fold enrichment (6-mer frequency, TF over GST control)"
same,binding signal,[6],"1.36 fold enrichment (6-mer frequency, TF over GST control)"
same,binding signal,[7],"1.3 fold enrichment (6-mer frequency, TF over GST control)"
same,binding signal,[8],"1.36 fold enrichment (6-mer frequency, TF over GST control)"
same,binding signal,[9],"1.19 fold enrichment (6-mer frequency, TF over GST control)"
same,binding signal,[10],"1.25 fold enrichment (6-mer frequency, TF over GST control)"
same,binding signal,[11],"1.28 fold enrichment (6-mer frequency, TF over GST control)"
same,binding signal,[12],"1.29 fold enrichment (6-mer frequency, TF over GST control)"
same,binding signal,[13],"1.5 fold enrichment (6-mer frequency, TF over GST control)"
same,binding signal,[14],"1.3 fold enrichment (6-mer frequency, TF over GST control)"
same,binding signal,[15],"1.19 fold enrichment (6-mer frequency, TF over GST control)"
same,binding signal,[16],"1.31 fold enrichment (6-mer frequency, TF over GST control)"
same,binding signal,[17],"1.29 fold enrichment (6-mer frequency, TF over GST control)"
